Data reported in PMC3795721, “Screening for Protein-DNA Interactions by Automatable DNA-Protein Interaction ELISA”.

target: AT4G31550 (Arabidopsis thaliana, UniProt Q9SV15 228-325); test: DPI-ELISA; DPI-ELISA, streptavidin 384-well plate, 1-2 pmol biotinylated dsDNA per well, crude native E. coli extract, anti-His detection; buffer as in Brand et al. [46],; high values mean tight binding; details: tags: C-terminal His (pET-DEST42); label: 5' biotin on forward strand; dsDNA, one strand shown
Sequence (Q9SV15 228-325): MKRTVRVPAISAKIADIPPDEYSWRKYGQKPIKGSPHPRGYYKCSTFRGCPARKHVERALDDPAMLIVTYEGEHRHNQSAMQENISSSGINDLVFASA

Sequence | binding signal [absorbance]
AAAAAATTGGCACACATGATCTCGGGAAAA | 0.56 ± 0.113
AAAAAATAGCGACTTCGACTCTCAGTAAAA | 0.76 ± 0.0707
AAAAAAGCTCGTCTCCGCCTCCTGCTAAAA | 0.785 ± 0.262
AAAAAAGCCGTGGGTGATGGTCACAGAAAA | 0.56 ± 0.113
AAAAAAATTCGCAACCCTCACGTTCGAAAA | 0.67 ± 0.0566
AAAAAAAGGGTGCTATTCGTCGACACAAAA | 0.63 ± 0.141
AAAAAATGCCATTGTACCTGTGTTCGAAAA | 0.395 ± 0.0354
AAAAAACTCTTAAGGAAAGTTCCGACAAAA | 0.645 ± 0.12
AAAAAATTTCTCCTTCTTTGTTCTTCAAAA | 0.66 ± 0.141
AAAAAACCTCTTGTCTCTGCTCTCCCAAAA | 0.575 ± 0.106
AAAAAAACTCACGGCGTCACTATGGTAAAA | 0.585 ± 0.12
AAAAAATCCCTGCTCCCCTGGTTCCTAAAA | 0.45 ± 0.141
AAAAAAAGTAGTTACTGCGAAAGTCTAAAA | 0.675 ± 0.0778
AAAAAATAGTACCGCTAATGGCTGACAAAA | 0.605 ± 0.12
AAAAAACCGCTTACATTGCGTTGTCGAAAA | 0.605 ± 0.0495
AAAAAAGGAAGTACTGACGATCTGGAAAAA | 0.615 ± 0.148
AAAAAATATCTGATCCAATTTAGGTCAAAA | 1.5 ± 0.0212
AAAAAACTTCTAGTTTATGCTTCCGTAAAA | 0.69 ± 0.141
AAAAAAGTCTGCGTCCTACCCCATTCAAAA | 1.04 ± 0.184

Sequence | binding signal [absorbance]
AAAAAAGTTATTATACCTGATCTCGCAAAA | 1 ± 0.778
AAAAAACCGAGTGTTGCCAGTTGCAGAAAA | 0.655 ± 0.0919
AAAAAATTCCGGCTTGACGCTGCATAAAAA | 0.655 ± 0.106
AAAAAAGTGTGTGGCTCAGGATTCCCAAAA | 0.55 ± 0.0849
AAAAAACCGGCACGATTTGGATATTCAAAA | 0.64 ± 0.113
AAAAAAACACCTGTATAGCATGGACGAAAA | 0.73 ± 0.0707
AAAAAATCAGTCTGAGACTTACAACTAAAA | 0.84 ± 0.283
AAAAAATGAGAGAATTTCCGGTTCAGAAAA | 0.575 ± 0.0495
AAAAAACGGTAAGTCGACAAAA | 0.545 ± 0.0354
AAAAAAAGTTCGCGGATTTCGGCCATAAAA | 0.685 ± 0.148
AAAAAAAGCTTCTATAGCTCCATGGAAAA | 0.515 ± 0.106
AAAAAATAATTACAAGTCGGCTCCACAAAA | 0.69 ± 0.0707
AAAAAAGATCTAGGCCTTGGGACTCAAAAA | 0.415 ± 0.0636
AAAAAACCCGGTTGGAGAAAATAATTAAAA | 0.55 ± 0.127
AAAAAAGTCGTTACACGTATGCGTGCAAAA | 1.5 ± 0.0566
AAAAAATCCTTTTCTCTTTCTGTTTCAAAA | 0.575 ± 0.12
AAAAAATATTCGCCGGTAGCCACGCTAAAA | 0.565 ± 0.12
AAAAAAATCCGATCGATGCATATATAAAA | 0.725 ± 0.106
AAAAAATGGCTCGGGTTCCAAGGTTGAAAA | 0.645 ± 0.0919
